According to PubChem BioAssay (Tox21):
Results filed as inconclusive are left out. The source made the active and inactive calls. Unless noted, calls come from the whole dose curve; as a rule, active = well fitted curve in the direction sought with a large enough effect in the repeat runs; inconclusive = weak or mixed curves; inactive = no such curve, though single readings can be large; an effect the other way counts as inactive or inconclusive.

Legend:
[1] = qHTS assay to identify small molecule agonists of the estrogen receptor alpha (ER-alpha) signaling pathway in the presence of an antagonist - cell viability counter screen (AID 1259386);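 note: cells exposed to compounds for 22 h at 37 °C before the viability read; nearly all actives have a fitted effect of over 30% in size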; note: potency is the fitted concentration of half-maximal effect; for activity change, negative = cytotoxicity: series mostly up to about 92 µM
Summary of the method: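 Cell viability in VM7Luc4E2 cells (endogenous full-length ER-alpha) measured by CellTiter-Fluor fluorescence in the same wells as the luciferase screen. Cells pre-cultured 5 days in charcoal-stripped serum, then treated 22 h with compounds at 15 concentrations plus 10.0nM ICI-182,780.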

[2] = molecular target: Progesterone receptor (Homo sapiens) (UniProt P06401); assay: qHTS assay to identify small molecule agonists of the progesterone receptor (PR) signaling pathway (AID 1346784; calls by dose curve; note: nearly all actives have a fitted effect of over 30% in size)
Summary of the method: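 Reporter assay, GripTite PR-UAS-bla HEK 293T cells: 16 hr exposure to DMSO-dissolved compounds at 37C, 5% CO2, in steroid-depleted (2% charcoal-stripped FBS) medium; beta-lactamase measured by FRET fluorescence.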

[3] = molecular target: Progesterone receptor (Homo sapiens) (UniProt P06401); assay: qHTS assay to identify small molecule antagonists of the progesterone receptor (PR) signaling pathway (AID 1346795; active = well fitted inhibition curve with a large enough effect in the signal ratio in the repeat runs, not every such curve was filed as active; the % refers to the signal ratio; note: potency is the fitted concentration of half-maximal effect)
Summary of the method: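 Stimulus R5020 at 1 nM final; cells HEK293T PR-UAS-bla; medium with 2% charcoal-stripped FBS; compound exposure 16 hr at 37C, 5% CO2; detection by FRET beta-lactamase substrate, 2 hr, room temperature.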

[4] = qHTS assay to identify small molecule antagonists of the progesterone receptor (PR) signaling pathway - cell viability counter screen (AID 1346798); note: series mostly up to about 92 µM; nearly all actives have a fitted effect of over 50% in size
Summary of the method: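 In the same plates used for the beta-lactamase readout, cell viability of compound- and R5020-treated PR-UAS-bla HEK293T cells (16 hr, 37C) was assessed by CellTiter-Glo luminescence.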

[5] = qHTS assay to identify small molecule agonists of the progesterone receptor (PR) signaling pathway - cell viability counter screen (AID 1346799; calls by dose curve; note: nearly all actives have a fitted effect of over 45% in size)
Summary of the method: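 Multiplexed viability read: CellTiter-Glo luminescence, 30 min RT, following LiveBLAzer FRET measurement on PR-UAS-bla HEK293T cells exposed to compounds 16 hr.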

[6] = qHTS assay to identify small molecule antagonists of the TGF-beta/Smad signaling pathway - cell viability counter screen (AID 1346824); note: nearly all actives have a fitted effect of over 50% in size
Summary of the method: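 SBE-bla HEK 293T cells were plated overnight at 37 C, then given compounds in DMSO plus TGF-beta1 (added as 0.25 ng/mL solution) for 5 hr. After the bla read, CellTiter-Glo was added to the same wells and luminescence read after 30 min at room temperature.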

[7] = qHTS assay to identify small molecule agonists of the TGF-beta/Smad signaling pathway - cell viability counter screen (AID 1346829); note: top concentration of the series differs between compounds; nearly all actives have a fitted effect of over 45% in size
Summary of the method: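 CellTiter-Glo luminescence readout; SBE-bla HEK 293T cells, overnight plating, compound 5 hr at 37 C/5% CO2, then bla substrate 2 hr RT, then CellTiter-Glo 30 min RT.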

[8] = qHTS assay to identify small molecule agonists of the TGF-beta/Smad signaling pathway (AID 1346859; active = well fitted activation curve with a large enough effect in the signal ratio in the repeat runs, not every such curve was filed as active; the % refers to the signal ratio; note: series mostly up to about 77 µM)
Summary of the method: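 Screening used HEK 293T SBE-bla cells at 4,000/well. Test agents: 5 hr, 37 C. Detection: FRET substrate, 2 hr RT, then excitation 405 nm with emissions at 460 and 530 nm.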

[9] = molecular target: Thyrotropin-releasing hormone receptor (Homo sapiens) (UniProt P34981); assay: qHTS assay to identify small molecule antagonists of the thyrotropin-releasing hormone receptor (TRHR) signaling pathway (AID 1346877; active = well fitted inhibition curve with a large enough effect in the repeat runs, not every such curve was filed as active; note: series mostly up to about 51 µM)
Summary of the method: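 TRHR-expressing HEK293 cells loaded with calcium dye for 2 h at 37 C; compounds pre-incubated 5 min at room temperature before TRH challenge at 1 nM final. Intracellular calcium fluorescence read kinetically for 3 min; 15 concentrations in triplicate.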

[10] = molecular target: Thyrotropin-releasing hormone receptor (Homo sapiens) (UniProt P34981); assay: qHTS assay to identify small molecule agonists of the thyrotropin-releasing hormone receptor (TRHR) signaling pathway (AID 1346891; calls by dose curve; note: series mostly up to about 58 µM)
Summary of the method: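 Readout was intracellular calcium fluorescence in TRHR-Hek293 cells. Cells were incubated 18 h, dye-loaded 2 h at 37 °C, and treated with compound in agonist mode.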
% is set by controls: 0 for no effect and ±100 for the full control effect.

Chain of Progesterone receptor (Homo sapiens) (P06401 whole entry, looked up): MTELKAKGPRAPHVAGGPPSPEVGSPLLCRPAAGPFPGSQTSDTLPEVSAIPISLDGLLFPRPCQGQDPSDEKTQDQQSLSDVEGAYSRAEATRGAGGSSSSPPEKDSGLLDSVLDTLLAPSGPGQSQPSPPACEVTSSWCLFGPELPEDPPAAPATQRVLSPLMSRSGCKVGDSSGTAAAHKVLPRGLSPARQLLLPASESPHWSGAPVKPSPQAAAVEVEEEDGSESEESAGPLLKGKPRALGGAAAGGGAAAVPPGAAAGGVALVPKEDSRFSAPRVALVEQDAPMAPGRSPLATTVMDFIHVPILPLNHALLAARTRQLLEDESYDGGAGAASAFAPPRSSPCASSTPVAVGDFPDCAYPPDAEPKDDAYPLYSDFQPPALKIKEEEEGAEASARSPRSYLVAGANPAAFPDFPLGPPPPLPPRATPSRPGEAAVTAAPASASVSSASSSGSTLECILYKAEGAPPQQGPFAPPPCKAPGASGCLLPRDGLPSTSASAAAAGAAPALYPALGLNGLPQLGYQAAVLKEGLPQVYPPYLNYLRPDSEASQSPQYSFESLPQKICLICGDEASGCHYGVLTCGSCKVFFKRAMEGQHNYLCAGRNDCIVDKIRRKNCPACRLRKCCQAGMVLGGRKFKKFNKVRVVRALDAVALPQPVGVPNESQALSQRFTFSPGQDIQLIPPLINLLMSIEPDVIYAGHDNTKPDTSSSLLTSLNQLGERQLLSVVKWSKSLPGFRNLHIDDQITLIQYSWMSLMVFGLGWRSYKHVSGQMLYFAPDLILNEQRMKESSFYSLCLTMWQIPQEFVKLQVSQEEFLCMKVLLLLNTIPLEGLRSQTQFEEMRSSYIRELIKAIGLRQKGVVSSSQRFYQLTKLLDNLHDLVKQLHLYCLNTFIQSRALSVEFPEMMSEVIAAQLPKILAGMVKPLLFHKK
Chain of Thyrotropin-releasing hormone receptor (Homo sapiens) (P34981 whole entry, looked up): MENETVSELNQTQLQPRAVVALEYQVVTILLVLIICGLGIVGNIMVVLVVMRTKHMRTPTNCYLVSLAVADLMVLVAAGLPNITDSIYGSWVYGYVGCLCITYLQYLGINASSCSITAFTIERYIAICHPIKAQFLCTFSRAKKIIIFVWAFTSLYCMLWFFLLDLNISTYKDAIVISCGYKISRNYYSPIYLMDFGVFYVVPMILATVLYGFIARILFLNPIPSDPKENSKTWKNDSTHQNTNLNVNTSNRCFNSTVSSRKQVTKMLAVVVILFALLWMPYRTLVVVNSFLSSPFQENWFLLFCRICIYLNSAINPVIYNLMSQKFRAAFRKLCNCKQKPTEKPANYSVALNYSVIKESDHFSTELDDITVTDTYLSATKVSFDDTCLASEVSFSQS

CC(C)[N+](=O)[O-]
inactive: Potency [1] | Potency [2] | Potency [3] | Potency [4] | Potency [5] | Potency [6] | outcome [7] | outcome [8] | outcome [9] | outcome [10]

N#CC(O)c1ccccc1 (stereo not drawn)
inactive: Potency [1] | Potency [2] | Potency [3] | Potency [4] | Potency [5] | Potency [6] | outcome [7] | outcome [8] | outcome [9] | outcome [10]

O=C(Cc1ccccc1)OCc1ccccc1
inactive: Potency [1] | Potency [2] | Potency [3] | Potency [4] | Potency [5] | Potency [6] | outcome [7]

CCS(=O)(=O)CCSP(=O)(OC)OC
inactive: Potency [1] | Potency [2] | Potency [3] | Potency [4] | Potency [5] | Potency [6] | outcome [7]

CCOc1nc(C(Cl)(Cl)Cl)ns1
inactive: Potency [1] | Potency [2] | Potency [3] | Potency [4] | Potency [5] | Potency [6] | outcome [7] | outcome [8] | outcome [9] | outcome [10]

CC(N)=S
inactive: Potency [1] | Potency [2] | Potency [3] | Potency [4] | Potency [5] | Potency [6] | outcome [7] | outcome [8] | outcome [9] | outcome [10]

CNCC(=O)c1ccc(O)c(O)c1
inactive: Potency [1] | Potency [2] | Potency [3] | Potency [4] | Potency [5] | Potency [6] | outcome [7] | outcome [8] | outcome [9] | outcome [10]

O=C1CN=C(c2ccccc2)c2cc([N+](=O)[O-])ccc2N1
inactive: Potency [1] | Potency [2] | Potency [3] | Potency [4] | Potency [5] | Potency [6] | outcome [7] | outcome [8] | outcome [9] | outcome [10]

O=[N+]([O-])c1cccc(O)c1
inactive: Potency [1] | Potency [2] | Potency [3] | Potency [4] | Potency [5] | Potency [6] | outcome [7] | outcome [8] | outcome [9] | outcome [10]

CC(C=O)Cc1ccc2c(c1)OCO2 (stereo not drawn)
inactive: Potency [1] | Potency [2] | Potency [3] | Potency [4] | Potency [5] | Potency [6] | outcome [7] | outcome [8]

OC(Cn1cncn1)(c1ccc(F)cc1)c1ccccc1F (stereo not drawn)
inactive: Potency [1] | Potency [2] | Potency [3] | Potency [4] | Potency [5] | Potency [6] | outcome [7] | outcome [8] | outcome [9] | outcome [10]

COC(=O)C1=CCCN(C)C1
inactive: Potency [1] | Potency [2] | Potency [3] | Potency [4] | Potency [5] | Potency [6] | outcome [7] | outcome [8]

Nc1c(Br)cc([N+](=O)[O-])cc1[N+](=O)[O-]
active: Potency [1] 31 µM | Potency [3] 27.6 µM
inactive: Potency [2] | Potency [4] | Potency [5] | Potency [6] | outcome [7] | outcome [8] | outcome [9] | outcome [10]

NC(=O)O
inactive: Potency [1] | Potency [2] | Potency [3] | Potency [4] | Potency [5] | Potency [6] | outcome [7] | outcome [8] | outcome [9] | outcome [10]

O=C(O)c1ccc2[nH]cc(CCCCN3CC=C(c4ccccc4)CC3)c2c1
inactive: Potency [1] | Potency [2] | Potency [3] | Potency [4] | Potency [5] | Potency [6] | outcome [7] | outcome [8]

Cc1ccccc1CO[C@@H]1C[C@@]2(C(C)C)CC[C@]1(C)O2
inactive: Potency [1] | Potency [2] | Potency [3] | Potency [4] | Potency [5] | Potency [6] | outcome [7] | outcome [8] | outcome [9] | outcome [10]

C[C@@H]1CN(C2CCC(C#N)(c3ccc(F)cc3)CC2)CC[C@]1(C(=O)O)c1ccccc1 (stereo partly drawn)
inactive: Potency [1] | Potency [2] | Potency [3] | Potency [4] | Potency [5] | Potency [6] | outcome [7] | outcome [8]

C=C(C)[C@@H]1CC=C(C=O)CC1
inactive: Potency [1] | Potency [2] | Potency [3] | Potency [4] | Potency [5] | Potency [6] | outcome [7] | outcome [8]

CC(C(O)c1ccccc1)N(C)C/C=C/c1ccccc1 (stereo not drawn)
inactive: Potency [1] | Potency [2] | Potency [3] | Potency [4] | Potency [5] | Potency [6] | outcome [7] | outcome [8]

C(CCOCC1CO1)COCC1CO1 (stereo not drawn)
inactive: Potency [1] | Potency [2] | Potency [3] | Potency [4] | Potency [5] | Potency [6] | outcome [7] | outcome [8] | outcome [9] | outcome [10]

CCCCC(=O)Cl
inactive: Potency [1] | Potency [2] | Potency [3] | Potency [4] | Potency [5] | Potency [6] | outcome [7] | outcome [8]

C=C(C)CN(CC)c1c([N+](=O)[O-])cc(C(F)(F)F)cc1[N+](=O)[O-]
inactive: Potency [1] | Potency [2] | Potency [3] | Potency [4] | Potency [5] | Potency [6] | outcome [7] | outcome [8] | outcome [9] | outcome [10]

CC1=C(C(=O)O)N2C(=O)[C@@H](N)[C@H]2SC1
inactive: activity change, negative = cytotoxicity [1] 2.04% [at 19 µM] | activation [2] -0.285% [at 19 µM] | activity change, negative = inhibition [3] 1.39% [at 18.9 µM] | activity change, negative = cytotoxicity [4] 11.2% [at 18.9 µM] | activity change, negative = cytotoxicity [5] 0.398% [at 19 µM] | viability change, negative = cytotoxic [6] 0.38% [at 15.8 µM] | activity change, negative = cytotoxicity [7] 8.87% [at 15.8 µM] | activation [8] 3.18% [at 15.8 µM] | activity, negative = inhibition [9] -1.01% [at 10.5 µM] | activation [10] -0.183% [at 11.8 µM]

CC(=O)Nc1cc([As](=O)(O)O)ccc1O
inactive: Potency [1] | Potency [2] | Potency [3] | Potency [4] | Potency [5] | Potency [6] | outcome [7] | outcome [8] | outcome [9] | outcome [10]

ClC(Cl)C(Cl)Cl
inactive: Potency [1] | Potency [2] | Potency [3] | Potency [4] | Potency [5] | Potency [6] | outcome [7] | outcome [8]

O=C(Nc1ccccc1)c1ccccc1I
inactive: Potency [1] | Potency [2] | Potency [4] | Potency [5] | Potency [6] | outcome [7] | outcome [8] | outcome [9] | outcome [10]
active: Potency [3] 54.5 µM
